Screening results: PubChem, National Center for Advancing Translational Sciences (NCATS)
Pf growth 96h: P. falciparum growth inhibition at 96 hour, primary screen for plastid delayed-death inhibitors | P. falciparum luciferase reporter growth, 96 h | Potency, µM (titrated, usually from 28.7 µM), without a hit: at the top dose activity change, negative = inhibition, most hits filed as inhibitors | AID 504834 | hit rate 6.9% among 320,000; note: potency is the fitted concentration of half-maximal effect
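Readout is luminescence from an integrated firefly luciferase in P. falciparum. Red cells, 2% hematocrit and 0.05% parasitemia final, were cultured with compound through two parasite generations (96 hours) at 37 C, 5% CO2.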
Sm TGR inh: blocks Schistosoma mansoni thioredoxin glutathione reductase. purified TGR, DTNB reduction, TNB absorbance 405 nm. Potency, µM (top dose mostly 114 µM), for inactives: at the highest dose activity change, negative = inhibition, most hits filed as inhibitors. Q962Y6. hit rate 3% among 360,000; note: potency is the fitted concentration of half-maximal effect; nearly all actives have a fitted effect of over 60% in size
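Kinetic colorimetric format: TGR-catalysed, NADPH-driven DTNB reduction monitored via TNB absorbance. Enzyme dispensed at 20 nM; compound exposure 15 min at room temperature before reaction start.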
Pf growth 48h: P. falciparum growth inhibition at 48 hours (one generation). AID 504832. hit rate 5.9% among 310,000. Potency, µM (highest dose often 28.7 µM), for inactives: top-dose activity change, negative = inhibition, most hits filed as inhibitors. P. falciparum luciferase growth in erythrocytes, 48 h; note: potency is the fitted concentration of half-maximal effect
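Read-out is firefly luciferase luminescence from an integrated reporter in P. falciparum, so falling signal marks reduced parasite growth. Infected erythrocytes were at 2% hematocrit and 0.1% parasitemia (final) in Albumax-supplemented RPMI 1640.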
HCMV antiviral: human cytomegalovirus inhibition. HFF cells, HCMV-luciferase reporter, 72 h; active compounds read low. activity change, negative = inhibition, % at 57.5 µM. hit rate 4.5% among 410,000. AID 1259415; in the data active = activity change below about -60%; inconclusive = no clear call, values can overlap the other calls; inactive = above about -39%
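Two-dose cell screen: HFF monolayers treated with compounds and infected with luciferase-expressing HCMV at 1 PFU/cell, 72 h at 37C, then lysed for luciferase measurement.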
Giardia FBPA inh: blocks Giardia fructose-bisphosphate aldolase activity. A8B2U2. purified Giardia FBPA. Potency, µM (doses to about 59.6 µM), without a hit: at the highest dose activity, negative = inhibition, actives largely listed as inhibitors. hit rate 0.71% among 290,000. AID 2451; note: potency is the fitted concentration of half-maximal effect; nearly all actives have a fitted effect of over 55% in size
Target sequence (A8B2U2 whole entry, looked up): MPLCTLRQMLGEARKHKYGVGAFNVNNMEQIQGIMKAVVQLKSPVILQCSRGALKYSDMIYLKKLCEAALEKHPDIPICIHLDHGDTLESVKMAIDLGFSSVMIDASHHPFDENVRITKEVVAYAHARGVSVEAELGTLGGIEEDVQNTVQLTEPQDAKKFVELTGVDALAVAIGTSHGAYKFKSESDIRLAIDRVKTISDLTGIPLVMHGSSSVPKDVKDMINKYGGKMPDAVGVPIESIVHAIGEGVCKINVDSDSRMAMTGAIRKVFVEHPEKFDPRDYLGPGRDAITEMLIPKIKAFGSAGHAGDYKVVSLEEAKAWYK
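Giardia FBPA (40 nM reagent) was preincubated 10 min at RT with compound (up to 57.5 uM final), then substrate plus GAPDH/TPI/NAD/arsenate coupling system with diaphorase/resazurin was added; resorufin fluorescence (525/598 nm) was read after 20 min.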
The depositor's hits bear a star; ? = inconclusive; . = not tested or not shown; [ ] = dose if it differs, or a comment. Shown are actives, neighbours in structure and some others; about 14% of the full set was active somewhere. Unless noted, calls come from the whole dose curve; as a rule, active = well fitted curve in the direction sought with a large enough effect; inconclusive = small, poorly fitted or top-dose-only effect, or another doubt; inactive = no such curve, though single readings can be large; an effect the other way counts as inactive or inconclusive. % is set by controls: 0 for no effect and ±100 for the full control effect.

SMILES	Pf growth 96h	Sm TGR inh	Pf growth 48h	HCMV antiviral	Giardia FBPA inh
CC(=O)Nc1ccc(NC(=O)CC2(CC(=O)N3CCOCC3)CCCC2)cc1	-17.6%	-3.3%	-3.9%	-31.7	.
Cc1nnc2ccc(-c3ccc(NC(=O)c4ccco4)cc3)nn12	?	31.6µM*	-12.3%	34.5	-4.5%
COC(=O)c1cccc(-n2nnnc2SCC(=O)Nc2cc(C)on2)c1	.	-4.2%	-11.1%	-91.0*	3.4%
C/C(=N\Nc1ccc([N+](=O)[O-])cc1)c1ccc(N2CCOCC2)cc1	94.8%	0.1%	1.9%	0.0	0.3%
O=C(Nc1ccccc1C(F)(F)F)N1CCN(c2ccc3nnc(-c4ccc(F)cc4)n3n2)CC1	?	-12.1%	11.7µM*	-11.7	-4.6%
O=C(CCc1ccccc1)NNC(=O)c1ccccc1Cl	2.94µM*	2.1%	?	14.8	-5.1%
Cc1ccc(N(Cc2ccccc2)C(=O)c2ccc(C)c(S(=O)(=O)N3CCOCC3)c2)cc1	2.08µM*	-3.8%	6.57µM*	?	.
C[C@@H](C(=O)N[C@@H](CO)Cc1ccccc1)[C@@H]1C[C@@]1(C)[C@@H](NC(=O)OCc1ccccc1)c1ccccc1	.	.	.	.	3.9%
COc1ccc(-n2c(C)cc(-c3csc(N)n3)c2C)cc1	?	-3.3%	13.1µM*	1.8	-0.1%
O=C(NC1CCCCC1)c1csnn1	.	.	.	-8.2	.
CCOC(=O)C1(CC2CCCCO2)CCN(Cc2nccn2-c2ccc(OC)cc2)CC1 (centres undefined)	-11.0%	-5.8%	10.4µM*	?	10.0%
Cc1ccc(NC(=O)CN2C(=O)CN(C)C2=O)cc1S(=O)(=O)N1CCCCC1	-27.6%	-0.6%	-5.5%	6.0	-6.5%
COc1ccc(C(NC(C)=O)c2cc(Cl)c3cccnc3c2O)cc1OC (centres undefined)	6.6%	-4.1%	9.28µM*	-99.8*	2.0%
COc1cc(OC)c(-c2nc3c[n+](CC(=O)c4ccccc4)ccc3n2C)cc1OC	?	-7.7%	1.85µM*	-9.2	15.5%
O=C(c1ccccc1Br)N(Cc1ccccc1)c1ccccc1	-5.0%	-9.9%	?	-61.5*	4.0%
O=C(c1cccc(Cl)c1)N(Cc1cccc(F)c1)C1CCS(=O)(=O)C1 (centres undefined)	.	50.1%	.	-4.6	.
Cc1cccc(CCN(C(=O)c2csnn2)C(C(=O)NC2CCCC2)c2ccco2)c1 (centres undefined)	28.2%	-2.2%	?	46.9	5.6%
Cc1ccc2nc(Cc3ccc(N)cc3)[nH]c2c1	98.6%	9.9%	30.3%	33.5	?
Cc1ccc(S(=O)(=O)Cc2ccc(C(=O)NCCCN3CCCC3=O)o2)cc1	-23.9%	20µM*	.	-9.8	-2.9%
Nc1ccc2ccc(NS(=O)(=O)N3CCCCC3)cc2c1	.	.	.	6.9	.
COc1ccc(N2C(=O)CC(N3CCN(c4ccc(S(=O)(=O)N5CCCC5)cc4)CC3)C2=O)cc1 (centres undefined)	.	?	6.2%	-37.2	1.9%
O=C(Nc1ccn(Cc2c(F)c(F)c(F)c(F)c2F)n1)c1cccc(Cn2cc([N+](=O)[O-])cn2)c1	?	4.6%	.	?	-0.9%
CCOC(=O)c1sc(Nc2ccccc2Cl)nc1C	152.0%	2.6%	112.7%	63.9	5.2%
CC(C)=CCC/C(C)=C/CO/N=C1/C[C@@H](O)[C@@H](O)[C@@H]2[C@@H]3C(=O)N(Cc4ccccc4)C(=O)[C@H]3CC[C@H]12	.	.	.	.	-3.1%[12.9 µM]
CCCn1c(SCC(=O)NCC)nc2sc3c(c2c1=O)CCC3	-24.1%	-0.5%	-7.6%	38.2	4.2%
SMILES	Pf growth 96h	Sm TGR inh	Pf growth 48h	HCMV antiviral	Giardia FBPA inh
COc1ccc(CCNC(=O)c2ccc(CS(=O)(=O)c3ccc(Cl)cc3)o2)cc1OC	10.4µM*	-28.7%	-48.0%	?	-2.6%
CCN(C(=O)COC(=O)c1ccc(SC)cc1OC)C1CCS(=O)(=O)C1 (centres undefined)	.	.	.	30.5	.
C/C=C/OC(=O)NC(c1ccccc1)[C@]1(C(C)=O)CCCC1=O (some centres undefined)	.	.	.	.	-11.3%[12.9 µM]
N#CC[C@H](Cc1ccccc1)N1CCN(Cc2ccccc2)CCC1=O	32.5%	0.0%	0.2%	5.1	10.8%
O=C(Cc1nnc(NC(=O)Nc2ccccc2F)s1)NCc1ccccc1	37.0%	-3.4%	16.8%	31.1	4.9%
Cc1cc(C(=O)COC(=O)c2ccc[nH]c2=O)c(C)n1C	45.6%	1.4%	29.5%	-20.0	5.5%
COCCCNC(=O)C1CCN(c2ncnc3c2nc2n3CCCCC2)CC1	.	-3.8%	.	-15.6	.
Cc1ccc(Cn2c(CNC(=O)c3cccc(C)c3)nc3ccccc32)cc1	.	6.1%	.	-20.8	.
CC(=O)c1c(C)n(-c2cccc(Cl)c2)c2ccc(O)cc12	2.62µM*	-23.9%	-15.6%	-68.2*	-6.3%
COc1cccc(CNCCc2ccc3c(c2)OCO3)c1OC	?	39.8µM*	-12.5%	-21.5	-24.5%
CCOC(=O)c1c(C)nc2sc3c(=O)n(-c4ccc(OC)cc4)cnc3c2c1-c1ccc(OC)cc1	11.7µM*	-0.4%	?	-6.0	-4.0%
COc1ccc(Cc2nnc(N/N=C/c3ccc(Br)cc3)[nH]c2=O)cc1OC	?	1.9%	1.1%	-20.2	-7.0%
Cc1ccccc1NC(=O)/C(C#N)=C/c1ccc[nH]1	11.7µM*	-10.3%	0.9%	198.9	10.0%
Cc1cccc(NC(=O)/C(=C\c2ccco2)NC(=O)c2cccs2)c1	223.1%	50.1µM*	?	-10.9	-5.4%
COCCNc1oc(-c2ccco2)nc1S(=O)(=O)c1ccccc1	?	50.1µM*	8.8%	.	.
COC(=O)CN1C(=O)C2(C(C#N)=C(N)Oc3n[nH]c(-c4cccs4)c32)c2ccccc21 (centres undefined)	40.8%	50.1µM*	-3.4%	22.9	?
CCOc1cc(Br)c(C2C(C(=O)OC)=C(C)NC3=C2C(=O)c2ccccc23)cc1OCC (centres undefined)	.	22.4µM*	.	-28.8	.
Cc1ccc(S(=O)(=O)NCc2ccc(C(=O)N3CCN(Cc4ccccc4)CC3)cc2)cc1	?	-28.4%	.	-92.9*	3.7%
O=c1[nH]c(C2CCN(S(=O)(=O)c3ccc(S(=O)(=O)NC4CC4)cc3)CC2)nc2c1nnn2Cc1ccc(F)cc1	?	10.0%	?	-37.4	.
Cc1ccc(S(=O)(=O)c2c(C)nn(-c3ccccc3)c2OC(=O)c2ccco2)cc1	1.6%	35.5µM*	-7.9%	?	23.8%
CCCCCCNC(=O)CC(c1ccccc1)c1cc(Br)ccc1O (centres undefined)	?	-12.2%	11.7µM*	-3.9	4.1%
Cc1cccc(N2CCN(C(=O)CCC(=O)N3CCOc4ccc(Cl)cc43)CC2C)c1 (centres undefined)	9.28µM*	6.9%	-6.2%	13.1	4.1%
Cc1ccc(-n2nc(C)c3c(-c4cccs4)c(C#N)c(N)nc32)cc1	?	-1.2%	?	45.5	-8.1%
O=C(N/N=C/c1ccc(-c2cccc(C(F)(F)F)c2)o1)c1ccccc1O	-14.7%	-10.5%	8.28µM*	-25.0	1.3%
Cn1c(N)c(C(=O)COC(=O)C2(c3ccccc3F)CCCC2)c(=O)n(C)c1=O	-18.5%	-0.4%	-26.4%	-6.7	?
